Out of some 47,000 compounds screened, about 200 (0.43%) were called active. Not shown: some 1% with an inconclusive outcome.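 Rule for the calls: active = inhibition of aggregate fluorescence above about 70%, also judged a hit by eye on the cell image (limit read from the data, passing the limit was not always enough); inconclusive = no rule stated for this call; inactive = not judged a hit on image review.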 The sample as a whole holds a higher share of actives than the screen did.

A word on the inhibition: it is the change of the read-out against control, counted positive when it falls.

The nature of the assay: clearance of mutant huntingtin inclusions, primary screen, imaging, HeLa Exon1htt(103Q)mCFP, confocal imaging (AID 853).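 Note: cells exposed to compound for three days before fixation.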 The settings on record: aggregate imaging, at 1.5 µM; fraction fluorescence in grains: measured here: aggregate grain fluorescence fraction, stronger effect = lower value; inhibition: stronger effect = higher value.
Take `N#Cc1ccc(Cn2cc(C(=O)c3ccco3)c3ccccc32)cc1`: the fraction fluorescence in grains is 6.7 and the inhibition is 83.1% (active).

Consider `CC(C)c1ccc(OCC(=O)N2CCN(C)CC2)c(Br)c1`, for which the fraction fluorescence in grains was found to be 48.9 and the inhibition is -31% (inactive).

Take `COc1ccc(CCn2c(O)c(C=NC3CC3)c(=O)[nH]c2=O)cc1OC`: the fraction fluorescence in grains was 56 and the inhibition is -52.1% (inactive).

On to `c1cc2c(cc1CCNC1CCCCCC1)OCO2`, for which the fraction fluorescence in grains came to 16.3 and the inhibition was 11.1% (inactive).

Turning to `CCN1CCN(C(=O)Cc2coc3cc(C)cc(C)c23)CC1`, the fraction fluorescence in grains is 24 and the inhibition is -20.7% (inactive).

The values above are taken from PubChem BioAssay AID853 (Columbia University Molecular Screening Center, 2007).
